Experimental data published in PubChem BioAssay.
Calls of active or inactive are those of the source.

What was measured:
[1] = system: PRMT1 (protein arginine N-methyltransferase 1); assay: PRMT1 binders on small-molecule microarrays, primary screen, biochemical, small-molecule microarray, 635 nm fluorescence (AID 1088); details: small-molecule microarray binding, higher = more signal;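 further: binding of Prmt1 protein to compounds spotted on small-molecule microarray slides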
[2] = yeast growth modulation, basal conditions, primary screen, YJM789 clinical isolate, OD600, 24 h (AID 1089);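 further: growth of clinical yeast isolate S. cerevisiae YJM 789 seeded 1000 cells per well; test concentration not given here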; details: S. cerevisiae YJM789 growth, higher = more signal, called active from +8 up or from −8 down
[3] = fission yeast growth modulation, primary screen, strain 972, OD600, 24 h, no modulator (AID 1090);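 further: basal condition with compound alone and no growth modifier present; test concentration not given here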; details: S. pombe 972 growth, higher = more signal, called active from +8 up or from −8 down
[4] = S. cerevisiae growth modulation with rapamycin, primary screen, strain BY4716, OD600, 96 h (AID 1091); details: higher = more signal, called active from +8 up or from −8 down; further: test concentration not given here
[5] = molecular target: Torsin-1A-interacting protein 2 (Homo sapiens) (UniProt Q8NFQ8); assay: LULL1 binders on small-molecule microarray, primary screen, cell lysate, human LULL1 lysate, 635/667 nm fluorescence (AID 1092); details: hLULL1 lysate binding, 635 nm fluorescence, higher = more signal;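 further: probe is lysate of COS7 cells overexpressing human LULL1; score merges per-feature 667 nm fluorescence with signal-to-noise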
[6] = E. coli growth modulation, two-sided OD650, primary screen, E. coli filamentation project, strain DRC41, 24 h (AID 1093); details: OD650, 24 h, higher = more signal, called active from +8 up or from −8 down;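 further: MC1000 strain lacking acrAB efflux and sulA so SOS filamentation is blocked; test concentration not given here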
[7] = small-molecule microarray binders of probe aLefty2, primary screen, biochemical, biotinylated probe, 635/667 nm fluorescence (AID 1094); details: higher = more signal;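 further: score merges spot fluorescence near 667 nm with spot signal-to-noise ratio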
[8] = system: Noggin (protein binding on small-molecule microarray); assay: Noggin binders on small-molecule microarray, primary screen, biochemical, 635/667 nm fluorescence (AID 1095); details: 635 nm fluorescence, higher = more signal;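 further: score merges 667 nm feature fluorescence with signal to noise over triplicate slides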
[9] = molecular target: Neurogenic locus notch homolog protein 3 (Homo sapiens) (UniProt Q9UM47); assay: NOTCH3 binders on small-molecule microarray, primary screen, biochemical, 635/667 nm fluorescence (AID 1096); details: NOTCH3 binding, 635 nm fluorescence, higher = more signal
[10] = small-molecule microarray binders of probe aEGFR, primary screen, biochemical, biotinylated probe, 635/667 nm fluorescence (AID 1097); details: higher = more signal;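 further: probe is a biotinylated anti-EGFR antibody binding compounds printed on slides; score combines fluorescence near 667 nm and signal to noise of each spot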
[11] = system: Plasmodium falciparum Sir2 (PF13_0152, Sir2A); assay: pfSir2 binders on small-molecule microarrays, primary screen, biochemical, small-molecule microarray, 635 nm fluorescence (AID 1098); details: small-molecule microarray binding, fluorescence 635 nm; higher = more signal;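 further: score merges spot fluorescence intensity with its signal-to-noise ratio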
[12] = small-molecule microarray binders of probe aDKK1, primary screen, biochemical, biotinylated probe, 635/667 nm fluorescence (AID 1099); details: higher = more signal;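 further: score merges 667nm spot fluorescence with signal to noise across triplicate slides; reference of the scale not given here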
[13] = small-molecule microarray binders of probe aCHRDL2, primary screen, biochemical, biotinylated probe, 635/667 nm fluorescence (AID 1100); details: higher = more signal
[14] = splicing luciferase reporter signal modulators, primary screen, spliceosome inhibition project, cell-based, HEK293, splice +/- reporter (AID 1101); details: luminescence, 24 h, higher = more signal, called active from +8 up or from −8 down;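 further: HEK293 cells carrying a splicing-competent luciferase reporter gene; test concentration not given here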
[15] = molecular target: Fibroblast growth factor 10 (Homo sapiens) (UniProt O15520); assay: FGF10 binders on small-molecule microarrays, primary screen, biochemical, small-molecule microarray, 635 nm fluorescence (AID 1102); details: FGF10 binding, fluorescence 635 nm, higher = more signal
[16] = system: glycogen synthase kinase-3 (GSK3A per assay name; protocol says GSK3B); assay: GSK3 binders on small-molecule microarrays, primary screen, biochemical, small-molecule microarray, 635 nm fluorescence, GSK3A (AID 1103); details: small-molecule microarray binding, fluorescence 635 nm; higher = more signal; further: the record names both GSK3A and GSK3B
[17] = molecular target: Epidermal growth factor receptor (Homo sapiens) (UniProt P00533); assay: EGFR binders on small-molecule microarrays, primary screen, biochemical, small-molecule microarray, 635 nm fluorescence (AID 1104); details: EGFR binding, higher = more signal;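 further: score merges 667 nm emission intensity with spot signal to noise over triplicate slides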
[18] = molecular target: Follistatin-related protein 3 (Homo sapiens) (UniProt O95633); assay: FSTL3 binders on small-molecule microarrays, primary screen, biochemical, small-molecule microarray, 635 nm fluorescence (AID 1105); details: FSTL3 binding, higher = more signal;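 further: score merges emission near 667 nm and signal to noise per printed spot across three slides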
[19] = molecular target: Dickkopf-related protein 1 (Homo sapiens) (UniProt O94907); assay: DKK1 binders on small-molecule microarrays, primary screen, biochemical, small-molecule microarray, 635 nm fluorescence scan (AID 1106); details: DKK1 binding, higher = more signal;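 further: score merges emission near 667 nm with signal to noise over three replicate slides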
[20] = system: Inhibin beta A chain (activin A); assay: INHBA (activin A) binders on microarrays, primary screen, biochemical, small-molecule microarray, 635 nm fluorescence scan (AID 1107); details: small-molecule microarray binding, higher = more signal;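 further: mouse activin A protein probed at 4.33 µg/mL on printed slides; score merges bound-protein fluorescence near 667 nm with spot signal-to-noise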

Chain of Neurogenic locus notch homolog protein 3 (Homo sapiens) (Q9UM47 whole entry, looked up): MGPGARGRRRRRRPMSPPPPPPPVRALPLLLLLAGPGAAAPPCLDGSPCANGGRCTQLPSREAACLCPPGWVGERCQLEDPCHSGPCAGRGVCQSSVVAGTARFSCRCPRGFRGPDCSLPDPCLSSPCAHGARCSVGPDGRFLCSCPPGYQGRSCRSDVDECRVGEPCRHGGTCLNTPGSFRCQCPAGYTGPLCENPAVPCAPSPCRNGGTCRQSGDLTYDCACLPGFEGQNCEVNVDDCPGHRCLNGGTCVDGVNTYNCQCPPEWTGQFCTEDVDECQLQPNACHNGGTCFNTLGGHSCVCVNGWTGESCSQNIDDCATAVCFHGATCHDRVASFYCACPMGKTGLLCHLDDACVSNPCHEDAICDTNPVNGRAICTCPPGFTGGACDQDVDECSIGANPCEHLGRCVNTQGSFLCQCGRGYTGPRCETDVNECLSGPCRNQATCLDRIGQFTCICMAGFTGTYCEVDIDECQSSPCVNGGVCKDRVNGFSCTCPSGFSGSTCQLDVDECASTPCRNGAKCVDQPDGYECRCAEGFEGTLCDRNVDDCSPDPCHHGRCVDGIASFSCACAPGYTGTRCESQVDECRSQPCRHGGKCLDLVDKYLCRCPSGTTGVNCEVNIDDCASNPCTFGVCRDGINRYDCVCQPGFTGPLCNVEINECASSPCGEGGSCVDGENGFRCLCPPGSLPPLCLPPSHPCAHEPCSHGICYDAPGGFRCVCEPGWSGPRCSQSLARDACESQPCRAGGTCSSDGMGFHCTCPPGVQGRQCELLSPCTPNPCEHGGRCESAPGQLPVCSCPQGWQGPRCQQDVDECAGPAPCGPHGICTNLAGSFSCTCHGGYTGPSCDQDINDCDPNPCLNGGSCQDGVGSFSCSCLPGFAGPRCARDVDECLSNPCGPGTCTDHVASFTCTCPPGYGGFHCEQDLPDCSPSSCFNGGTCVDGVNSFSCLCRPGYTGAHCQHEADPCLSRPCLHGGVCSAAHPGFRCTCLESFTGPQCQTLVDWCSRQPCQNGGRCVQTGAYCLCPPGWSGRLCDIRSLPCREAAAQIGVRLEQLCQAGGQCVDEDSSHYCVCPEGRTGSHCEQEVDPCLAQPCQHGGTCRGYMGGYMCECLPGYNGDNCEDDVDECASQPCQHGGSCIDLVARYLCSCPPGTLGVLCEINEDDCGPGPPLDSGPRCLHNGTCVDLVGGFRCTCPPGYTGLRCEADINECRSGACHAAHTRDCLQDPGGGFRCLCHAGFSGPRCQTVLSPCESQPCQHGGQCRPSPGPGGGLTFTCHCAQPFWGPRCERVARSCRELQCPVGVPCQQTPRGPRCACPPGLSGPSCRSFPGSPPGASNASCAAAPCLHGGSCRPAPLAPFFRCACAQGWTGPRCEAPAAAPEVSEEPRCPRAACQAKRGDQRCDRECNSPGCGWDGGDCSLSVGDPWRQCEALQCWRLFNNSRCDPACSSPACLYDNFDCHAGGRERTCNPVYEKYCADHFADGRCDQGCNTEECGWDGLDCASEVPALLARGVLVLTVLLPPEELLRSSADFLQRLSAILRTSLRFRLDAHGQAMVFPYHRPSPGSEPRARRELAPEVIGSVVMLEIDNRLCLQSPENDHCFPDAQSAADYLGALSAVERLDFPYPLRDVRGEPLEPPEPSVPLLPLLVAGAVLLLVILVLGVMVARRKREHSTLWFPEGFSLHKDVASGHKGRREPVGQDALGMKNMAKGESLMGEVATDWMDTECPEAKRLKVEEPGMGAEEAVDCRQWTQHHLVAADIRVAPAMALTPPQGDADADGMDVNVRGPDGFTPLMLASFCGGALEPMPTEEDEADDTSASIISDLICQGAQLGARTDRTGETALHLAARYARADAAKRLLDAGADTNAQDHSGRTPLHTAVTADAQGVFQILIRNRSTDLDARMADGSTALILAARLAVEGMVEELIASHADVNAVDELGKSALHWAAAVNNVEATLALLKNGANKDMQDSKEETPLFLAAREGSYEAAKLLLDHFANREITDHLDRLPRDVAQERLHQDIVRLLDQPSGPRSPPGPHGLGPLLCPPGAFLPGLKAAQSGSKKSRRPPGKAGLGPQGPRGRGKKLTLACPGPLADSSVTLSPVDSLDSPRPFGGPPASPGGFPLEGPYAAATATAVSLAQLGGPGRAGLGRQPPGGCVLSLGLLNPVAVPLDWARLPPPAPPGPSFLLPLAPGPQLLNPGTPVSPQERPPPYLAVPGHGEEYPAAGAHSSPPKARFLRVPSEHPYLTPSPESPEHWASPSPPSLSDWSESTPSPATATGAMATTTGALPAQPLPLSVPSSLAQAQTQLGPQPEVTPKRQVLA
Chain of Follistatin-related protein 3 (Homo sapiens) (O95633 whole entry, looked up): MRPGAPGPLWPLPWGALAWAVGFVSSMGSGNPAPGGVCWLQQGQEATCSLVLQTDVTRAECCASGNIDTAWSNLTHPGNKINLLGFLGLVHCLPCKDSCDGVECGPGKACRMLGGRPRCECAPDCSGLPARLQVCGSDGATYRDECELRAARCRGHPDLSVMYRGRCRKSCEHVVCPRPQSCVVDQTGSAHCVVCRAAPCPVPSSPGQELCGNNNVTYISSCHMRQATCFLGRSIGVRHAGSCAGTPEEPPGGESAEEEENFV
Chain of Torsin-1A-interacting protein 2 (Homo sapiens) (Q8NFQ8 whole entry, looked up): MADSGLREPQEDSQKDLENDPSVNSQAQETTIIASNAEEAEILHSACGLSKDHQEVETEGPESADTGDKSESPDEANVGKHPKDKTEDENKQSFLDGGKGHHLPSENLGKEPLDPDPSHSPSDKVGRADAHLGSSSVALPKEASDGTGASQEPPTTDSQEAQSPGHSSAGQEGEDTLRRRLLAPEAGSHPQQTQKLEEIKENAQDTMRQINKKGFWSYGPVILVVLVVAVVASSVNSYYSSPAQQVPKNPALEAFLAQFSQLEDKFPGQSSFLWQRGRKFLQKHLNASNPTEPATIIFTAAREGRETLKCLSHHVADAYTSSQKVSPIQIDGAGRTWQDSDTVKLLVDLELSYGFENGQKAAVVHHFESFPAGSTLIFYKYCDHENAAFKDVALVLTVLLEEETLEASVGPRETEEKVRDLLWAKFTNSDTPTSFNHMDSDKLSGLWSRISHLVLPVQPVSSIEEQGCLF
Chain of Fibroblast growth factor 10 (Homo sapiens) (O15520 whole entry, looked up): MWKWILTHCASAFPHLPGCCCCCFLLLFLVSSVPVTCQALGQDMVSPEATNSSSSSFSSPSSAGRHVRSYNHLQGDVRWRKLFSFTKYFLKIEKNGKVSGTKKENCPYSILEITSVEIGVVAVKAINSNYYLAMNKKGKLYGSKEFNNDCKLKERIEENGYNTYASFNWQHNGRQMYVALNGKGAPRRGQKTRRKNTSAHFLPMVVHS
Chain of Epidermal growth factor receptor (Homo sapiens) (P00533 whole entry, looked up): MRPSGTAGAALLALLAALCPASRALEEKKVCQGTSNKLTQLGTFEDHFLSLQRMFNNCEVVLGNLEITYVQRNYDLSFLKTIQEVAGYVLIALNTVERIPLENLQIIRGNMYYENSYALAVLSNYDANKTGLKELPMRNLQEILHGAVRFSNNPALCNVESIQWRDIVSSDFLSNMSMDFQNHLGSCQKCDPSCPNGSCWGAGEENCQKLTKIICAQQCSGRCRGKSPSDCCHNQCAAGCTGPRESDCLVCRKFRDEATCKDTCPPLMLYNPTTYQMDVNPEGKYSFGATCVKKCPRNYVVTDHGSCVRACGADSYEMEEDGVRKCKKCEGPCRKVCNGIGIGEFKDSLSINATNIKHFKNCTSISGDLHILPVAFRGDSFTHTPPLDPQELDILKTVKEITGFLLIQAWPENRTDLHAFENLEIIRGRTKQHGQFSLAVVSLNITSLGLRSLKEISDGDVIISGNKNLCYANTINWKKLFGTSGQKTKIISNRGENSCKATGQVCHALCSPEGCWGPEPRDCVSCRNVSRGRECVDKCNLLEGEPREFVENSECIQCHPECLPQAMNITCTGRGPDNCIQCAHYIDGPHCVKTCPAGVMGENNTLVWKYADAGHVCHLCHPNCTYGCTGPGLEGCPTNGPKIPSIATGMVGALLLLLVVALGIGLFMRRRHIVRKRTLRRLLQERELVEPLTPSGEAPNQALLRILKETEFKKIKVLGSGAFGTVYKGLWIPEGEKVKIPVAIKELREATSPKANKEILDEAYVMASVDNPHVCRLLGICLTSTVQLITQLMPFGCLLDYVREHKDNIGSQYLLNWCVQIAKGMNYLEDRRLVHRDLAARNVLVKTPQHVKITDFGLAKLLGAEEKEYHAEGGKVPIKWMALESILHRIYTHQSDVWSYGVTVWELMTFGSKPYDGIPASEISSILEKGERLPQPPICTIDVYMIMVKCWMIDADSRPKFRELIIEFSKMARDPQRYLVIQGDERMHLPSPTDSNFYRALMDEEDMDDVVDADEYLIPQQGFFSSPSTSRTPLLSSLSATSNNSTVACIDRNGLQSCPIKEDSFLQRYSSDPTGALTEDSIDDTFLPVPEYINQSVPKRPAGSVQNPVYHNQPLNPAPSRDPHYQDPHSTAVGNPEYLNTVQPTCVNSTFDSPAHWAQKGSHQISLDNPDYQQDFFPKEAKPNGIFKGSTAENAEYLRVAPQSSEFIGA
Chain of Dickkopf-related protein 1 (Homo sapiens) (O94907 whole entry, looked up): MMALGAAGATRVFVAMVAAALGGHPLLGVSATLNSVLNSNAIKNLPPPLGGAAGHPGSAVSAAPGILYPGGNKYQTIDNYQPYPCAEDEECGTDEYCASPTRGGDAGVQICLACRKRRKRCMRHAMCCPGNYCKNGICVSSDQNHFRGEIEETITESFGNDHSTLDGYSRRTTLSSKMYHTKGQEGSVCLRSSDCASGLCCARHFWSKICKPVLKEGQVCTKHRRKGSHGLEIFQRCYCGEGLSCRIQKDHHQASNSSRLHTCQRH

SMILES | composite z-score [1] | z-score [2] | z-score [3] | z-score [4] | composite z-score [5] | z-score [6] | composite z-score [7] | composite z-score [8] | composite z-score [9] | composite z-score [10] | composite z-score [11] | composite z-score [12] | composite z-score [13] | z-score [14] | composite z-score [15] | composite z-score [16] | composite z-score [17] | composite z-score [18] | composite z-score [19] | composite z-score [20]
CN(C)CCCNC(=O)[C@@H]1c2ccccc2C(=O)N(Cc2ccccc2)[C@H]1c1ccc(CO)cc1 | 0.0881 | 0.115 (inactive) | -0.699 (inactive) | -0.848 (inactive) | 0.282 | 0.442 (inactive) | 0.555 | -0.848 | -1.21 | 0.259 | 0.0072 | 0.189 | 0.341 | -0.00771 (inactive) | -0.952 | -0.383 | -0.254 | 0.433 | -0.354 | 1.33
CCOC(=O)[C@H](Cc1ccccc1)NC(=O)CCC1CC(OC(=O)NCCc2ccc(F)cc2)CC2(CCCC(COC(=O)NCC(c3ccccc3)c3ccccc3)O2)O1 (stereo not given in full) | 1.57 | 0.378 (inactive) | 0.745 (inactive) | -0.436 (inactive) | 2.18 | 0.0565 (inactive) | -0.199 | 0.538 | 1.14 | -0.139 | 0.892 | -0.273 | -0.368 | 0.378 (inactive) | 0.617 | 0.729 | 0.374 | 0.979 | 0.898 | -0.235
COCCOC(=O)N1C(=O)[C@@]2(c3cc(C#Cc4ccc(OC)cc4)ccc31)[C@H](C(=O)N1CCN(c3ncccn3)CC1)[C@H]1C(=O)O[C@H](c3ccccc3)[C@H](c3ccccc3)N1[C@@H]2c1ccc(OCCO)cc1 | 1.55 | 2.04 (inactive) | 1.46 (inactive) | 5.06 (inactive) | 2.12 | -0.371 (inactive) | 0.192 | 0.918 | 1.11 | 0.232 | 0.593 | 0.61 | 0.628 | 0.688 (inactive) | 0.968 | 0.043 | 0.624 | 1.11 | 1.19 | 1.03
O=C1[C@H]2[C@H]3[C@H](O)[C@H](O)CC(=NOCc4ccccc4)[C@H]3CC[C@H]2C(=O)N1c1ccc(F)cc1F | -0.129 | -1.3 (inactive) | -0.128 (inactive) | -0.982 (inactive) | -0.089 | 0.358 (inactive) | -0.373 | -0.153 | -0.367 | -0.0936 | -0.183 | -0.268 | -0.675 | -0.772 (inactive) | 0.266 | 0.167 | 0.534 | -0.0913 | 0.0949 | -0.364
C=CCC(OC(C)=O)[C@@H]1[C@@H](N(Cc2cc3ccccc3o2)C(=O)Cc2ccc(F)cc2)c2cc(OCCCO)ccc2N1C(=O)Cc1ccc(OC)cc1 (stereo not given in full) | -1.46 | -1.54 (inactive) | -0.644 (inactive) | -0.624 (inactive) | -0.362 | -0.824 (inactive) | -0.198 | -0.0439 | -1.37 | -0.131 | -0.144 | -0.361 | 0.102 | -0.844 (inactive) | 0.0509 | -1.17 | -0.239 | -0.0882 | -0.191 | 0.772
